Screening data: PubChem, National Center for Advancing Translational Sciences (NCATS)
Compounds with a hit are over-represented: about 7.6% of the library has one in this group of screens.
p53 reactivation: restores transcriptional activity of mutant p53; H1299 p53-A138V BP100-luciferase reporter, luminescence, 24 h; Potency, µM (series often up to 92.2 µM), inactives show top-dose activity change, positive = activation, most hits filed as activators; actives 0.063% (n = 320,000); AID 504706; note: potency is the fitted concentration of half-maximal effect; % of control where 0% means no effect; nearly all actives have a fitted effect of over 45% in size
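H1299 (p53-null), stable ts p53-A138V + BP100-Luc; 1000 cells/well, Opti-MEM/10% FBS; cpd 4 pt, 1:5; 24 h, 37 deg C, 5% CO2; detection reagent 10 min RT; luminescence.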
Giardia killer: kills Giardia lamblia | Giardia lamblia trophozoite viability | activity change, % at 7.66 µM, hits read low | actives 0.15% (n = 340,000); in the data active = activity change below about -80%; inconclusive = between about -30% and that limit;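 note: parasites exposed to compound for two days anaerobically before the ATP read; % is set by controls: 0 for no effect and ±100 for the full control effect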
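Trophozoites 100 cells/well + cpd; 48 hrs, 37 deg C, anaerobic. ATPLite 1-Step added, 15-30 min RT, luminescence read (ATP-based viability).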
Gal4-VP16 FLuc: counter-screen for ROR gamma inhibitors: Gal4-VP16 reporter | Drosophila S2 Gal4-VP16 UAS-luciferase, luminescence, 20 h | Potency, µM (top dose mostly 53.6 µM), for the others: top-dose activity, negative = inhibition, most hits filed as inhibitors | actives 3.5% (n = 310,000) | AID 2546;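 note: Gal4-VP16 expression switched on by copper sulfate through the metallothionein promoter; potency is the fitted concentration of half-maximal effect; % is set by controls: 0 for no effect and ±100 for the full control effect; nearly all actives have a fitted effect of over 50% in size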
ELG1 repair inh: inhibitors of ELG1-dependent DNA repair in HEK293T cells; HEK293T ELG1-luciferase reporter, luminescence, 16 h; DNA damage induced by 5-fluorouridine; Potency, µM (highest dose often 46.1 µM), inactives show at the highest dose activity change, negative = inhibition, actives largely listed as inhibitors; actives 2.3% (n = 330,000); note: potency is the fitted concentration of half-maximal effect; % is set by controls: 0 for no effect and ±100 for the full control effect; nearly all actives have a fitted effect of over 55% in size
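Cells (2,000 per well) received 5-fluorouridine plus test compound or DMSO and were incubated 16 hr at 37 °C, 5% CO2. Luciferase activity was read by luminescence 30 min after ONE-Glo addition; signal suppression marked inhibition of damage-induced ELG1 function.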
BRCA1 expr up: activators of BRCA1 expression. Potency, µM (titrated, usually from 46.1 µM), for the others: at the highest dose activation, most hits filed as activators. MCF7-BRCA1-FFLuc reporter, luminescence, 48 h; response scale: scaled: vehicle 0%, 10 µM genistein 100%. actives 1.1% (n = 380,000); note: potency is the fitted concentration of half-maximal effect; nearly all actives have a fitted effect of over 80% in size
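Activators of BRCA1 expression were detected as increased firefly luciferase luminescence in engineered MCF7 cells after 48 h compound incubation. Signals were scaled to genistein 10 microM as full activation.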
RORgamma inh: blocks mouse ROR gamma transcriptional activity; Potency, µM (top dose mostly 53.6 µM), without a hit: top-dose activity change, negative = inhibition, most hits filed as inhibitors; AID 2551; Drosophila S2 Gal4-RORgamma UAS-luciferase reporter, 20 h; actives 5.4% (n = 310,000); P51450; note: potency is the fitted concentration of half-maximal effect; % is set by controls: 0 for no effect and ±100 for the full control effect; nearly all actives have a fitted effect of over 60% in size
Target sequence (P51450 whole entry, looked up, the tested form may be a part): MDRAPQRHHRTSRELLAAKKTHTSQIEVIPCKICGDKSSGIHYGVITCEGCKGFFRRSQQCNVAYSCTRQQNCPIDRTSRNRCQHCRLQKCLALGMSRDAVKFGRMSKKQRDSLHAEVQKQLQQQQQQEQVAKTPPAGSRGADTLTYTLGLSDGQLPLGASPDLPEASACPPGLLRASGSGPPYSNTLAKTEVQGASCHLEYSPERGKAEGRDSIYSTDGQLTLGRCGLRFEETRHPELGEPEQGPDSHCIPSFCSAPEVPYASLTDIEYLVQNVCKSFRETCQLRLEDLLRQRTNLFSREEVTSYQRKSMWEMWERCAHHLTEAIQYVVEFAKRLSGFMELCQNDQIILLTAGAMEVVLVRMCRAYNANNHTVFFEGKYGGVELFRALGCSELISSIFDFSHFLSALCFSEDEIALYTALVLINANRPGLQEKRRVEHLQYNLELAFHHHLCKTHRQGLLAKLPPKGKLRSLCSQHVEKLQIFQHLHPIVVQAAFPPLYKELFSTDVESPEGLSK
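Schneider cells (Drosophila), stable Gal4 DBD–ROR gamma + UAS-luc; 1 hr cmpd preincubation; Cu2+ induction 700 uM final; 20 hr ambient; luminescence.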
* = called active by the depositor; ? = inconclusive; . = not tested or not shown. Unless noted, calls come from the whole dose curve; as a rule, active = well fitted curve in the direction sought with a large enough effect; inconclusive = small, poorly fitted or top-dose-only effect, or another doubt; inactive = no such curve, though single readings can be large; an effect the other way counts as inactive or inconclusive.

SMILES	p53 reactivation	Giardia killer	Gal4-VP16 FLuc	ELG1 repair inh	BRCA1 expr up	RORgamma inh
CC(C)C1S/C(=N/N=C/c2ccco2)NC1=O (configuration not stated)	4%	-16	3.2µM*	22%	-1%	0.2µM*
Cc1ccc(-c2cc3ncc4c(n3n2)-c2cc(C)ccc2OC4)cc1	.	.	.	.	-5%	.
Cc1cccc2[nH]c(-c3ccc(NC(=O)c4ccco4)cc3)nc12	?	-18	-8%	?	1.8µM*	4%
O=C(Cc1ccccc1)NC(=S)Nc1ccc2oc(-c3ccccc3F)nc2c1	?	-27	?	?	?	4µM*
CCN1CNC(=S)N(c2cc(C)ccc2C)C1	0%	-18	-29%	6%	3%	?
Cc1ccc(CSc2nc3ccsc3c(=O)n2Cc2ccccn2)cc1	-7%	-11	-2%	-3%	1%	85%
C=CCOC(=O)C1=C(C)NC(SCC(=O)N(CC)CC)=C(C#N)C1c1ccccc1 (configuration not stated)	1%	8	-2%	16µM*	-1%	23%
COc1cc(-c2n[nH]c(=S)n2-c2cccc(C(F)(F)F)c2)cc(OC)c1OC	-12%	26	2%	?	-29%	24%
CCn1cc(/C=N/NC(=O)c2cc3c(ccc4ccccc43)o2)c2ccccc21	1%	-3	?	?	-70%	7.1µM*
CC(C)c1ccc(C2(C)NC(=O)N(CC(=O)NCC3COc4ccccc4O3)C2=O)cc1 (configuration not stated)	-1%	?	.	?	-22%	.
O=C(Cc1ccccc1)NC(=S)Nc1ccc(OC(F)F)cc1	.	4	11µM*	15%	21%	20µM*
Cn1nc(C(=O)NCc2cccc(Cl)c2)c2c1-c1ccccc1S(=O)(=O)C2	-1%	-21	-9%	?	-24%	10%
COc1ccc(-c2ncccc2O)cc1	14%	13	17%	?	?	?
Cc1cc(C(=O)CSc2ccc3c(c2)OCCO3)c(C)n1C1CC1	?	-26	2%	?	11µM*	0%
O=C(NC1C(=O)NNC1c1ccccc1)c1ccc(F)cc1 (configuration not stated)	8%	-12	-11%	30%	-6%	12%
NC(=O)c1cnn2c(C(F)(F)F)cc(-c3ccccc3)nc12	.	2	-5%	.	-36%	0%
Cc1cc(Br)ccc1NC(=S)N1CCOCC1	0%	24	1%	-5%	0%	13µM*
Cc1cnn(CCC(=O)NNC(=S)NCC(C)C)c1	-8%	?	3.2µM*	15%	6%	0.56µM*
C=CCN=C(NC#N)SCC(=O)NCc1ccccc1	12%	-26	3%	3%	-12%	-26%
Cc1cc(N2CCN(C)CC2)nc2ccc(NC(=S)N3CCCCC3)cc12	20%	2	4%	10%	-5%	-11%
CC1CCc2cccc3c(O)cc(=O)n1c23 (configuration not stated)	.	2	.	.	29%	.
COc1ccc(CS(=O)(=O)/C(Cl)=C(/Cl)C(=O)Nc2ccc(OC)nc2)cc1	-15%	4	3.2µM*	?	-100%	5µM*
Cc1ccc2nc(NC(=O)c3ccco3)sc2c1	4%	?	7.1µM*	?	?	8.9µM*
CCCc1nnc(NC(=O)c2cc3ccccc3o2)s1	26%	10	?	?	5µM*	-24%
CC(=O)c1ccc(NC(=O)c2c(C)nn(-c3ccccc3)c2Cl)cc1	-1%	-8	?	-6%	68%	11µM*
